The source of these data is PubChem BioAssay (NCI).

What all share (assay): NCI-60 one-dose screen, 48 h (100 = growth as untreated, 0 = no growth, -100 = all killed)
The test system of assay [1] is HCT-15 colon. The note with it: 10 µM unless noted.
The subject of assay [2] is HT29 colon. The note with it: 10 µM unless noted.
Assay [3] has as its system SNB-75 CNS. The note with it: 10 µM unless noted.
In assay [4] the test system is SNB-19 CNS. The note with it: 10 µM unless noted.
Assay [5] relates to PC-3 prostate. The following applies: 10 µM unless noted.
Assay [6] relates to SK-MEL-5 melanoma. The note with it: 10 µM unless noted.
The subject of assay [7] is UACC-62 melanoma. The note with it: 10 µM unless noted.
The test system of assay [8] is LOX IMVI melanoma. The note with it: 10 µM unless noted.
Assay [9] relates to SK-MEL-28 melanoma. The note with it: 10 µM unless noted.
The test system of assay [10] is SK-MEL-2 melanoma. The following applies: 10 µM unless noted.
Assay [11] concerns EKVX NSCLC. The following applies: 10 µM.
The subject of assay [12] is SN12C renal. The following applies: 10 µM unless noted.
The subject of assay [13] is UO-31 renal. The following applies: 10 µM unless noted.
Assay [14] has as its system TK-10 renal. The following applies: 10 µM unless noted.
Assay [15] has as its system ACHN renal. The note with it: 10 µM unless noted.
The test system of assay [16] is CAKI-1 renal. The note with it: 10 µM unless noted.
The test system of assay [17] is A498 renal. The following applies: 10 µM unless noted.
Assay [18] relates to CCRF-CEM leukemia. The note with it: 10 µM.
Assay [19] relates to MOLT-4 leukemia. The following applies: 10 µM unless noted.
In assay [20] the test system is U251 CNS. The following applies: 10 µM unless noted.

The panel holds about 83,000 compounds, 20% with a hit somewhere; the sample as a whole holds those more often.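 Step 1: grow cells in 96-well plates. Step 2: add test compound at a single concentration. Step 3: incubate 48 h. Step 4: record percent growth.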 Values without a mark were called inactive. The source made the active and inactive calls. The calls were made as follows: active = growth percent below 10; inactive = the rest.

As for `CCOC(=O)c1c(C)oc2ncnc(Nc3ccc(NC(=O)Nc4ccc(CC)cc4)cc3)c12`, the growth is 105% in assay [1]; 103% in assay [2]; 80.6% in assay [3]; 98% in [4]; 90.8% in assay [5]; 93.8% in [6]. The growth in [7] is 108%; in assay [8], 100%; in assay [9], 105%; in [10] it was 120%; in assay [11], 102%; in assay [12] it was 107%. Further, the growth in assay [13] is 94.8%; in assay [14], 112%; in [15], 98.9%; in [16], 98.4%; in [17], 109%; in [18] it was 93.8%. For the same compound, the growth in [19] was 98.7%.

For `N=C(N)c1ccc(-c2ccc(-c3ccc(F)cc3)s2)cc1`, the growth in assay [1] is -92.8% (active); in assay [2], -64.1% (active); in assay [3], -99.2% (active); in assay [4], -86.5% (active); in assay [5], -94% (active); in [6], -99% (active). For the same compound, the growth in assay [7] is -91.8% (active); in assay [8], -95.1% (active); in [9] it was -85.9% (active); in assay [10], -62.1% (active); in assay [11], -91.4% (active); in [12], -71.2% (active). Besides, the growth in [13] is -88.4% (active); in [14], -79.9% (active); in assay [15], -91.8% (active); in assay [17], -87.8% (active); in assay [18], -62% (active); in assay [19] it was -58.8% (active).

As to `CCC(C)(CC)c1ccc(O)c(C)c1`, the growth is 101% in assay [1]; 104% in assay [2]; 86.2% in assay [3]; 97.7% in [20]; 98.9% in [5]; 104% in assay [6]. Moreover, the growth in assay [7] was 109%; in [8], 97%; in assay [9], 110%; in assay [10], 82.2%; in assay [12] it was 102%; in [13], 102%. Also, the growth in [15] was 106%; in [16], 109%; in [17], 100%; in [19] it was 106%.

For the compound `CCOC(=O)c1c(C)oc2ncnc(Nc3ccc(C(=O)NCCc4ccccc4)cc3)c12`, the growth is 92.3% in assay [1]; 58.9% in [2]; 7.02% (active) in assay [3]; 84.1% in assay [4]; 59.2% in assay [5]; 85.6% in assay [6]. For the same compound, the growth in [7] was 95%; in [8], 75.2%; in assay [9] it was 87.9%; in assay [10] it was 82.5%; in [11] it was 90.4%; in assay [12], 99.4%. Further, the growth in [13] was 97.4%; in [14] it was 102%; in assay [16], 92.6%; in [17], 77.6%; in assay [18] it was 81%; in assay [19], 105%.

`CCCCCSc1ccc2nc(NC(=O)OCC)sc2c1`: the growth was 25.2% in assay [1]; 13.2% in assay [2]; 0.686% (active) in assay [3]; 37.4% in assay [4]; 21.3% in [5]; 5.59% (active) in assay [6]. For the same compound, the growth was 29.2% in assay [7]; 38.4% in assay [8]; 45.5% in [10]; 30.3% in assay [11]; 52.5% in assay [12]; 38.3% in assay [13]. Besides, the growth in assay [14] was 49.7%; in assay [15], 39.7%; in [16], 27.6%; in [17], -0.27% (active); in [18] it was 12.4%; in assay [19], 26.5%.

In the case of `COc1cc(OC)cc(-c2ccc(-c3ccc(C(=N)N)cc3)s2)c1`, the growth in [1] is -79.6% (active); in assay [2], -68.8% (active); in assay [3] it was -94.9% (active); in assay [4] it was -71.8% (active); in [5] it was -94.7% (active); in assay [6], -100% (active). Also, the growth in assay [7] was -85.1% (active); in assay [8], -86.3% (active); in [9] it was -87.7% (active); in assay [10] it was -58.3% (active); in assay [11], -83.6% (active); in [12], -76.9% (active). The growth is -78% (active) in assay [13]; -83.7% (active) in assay [14]; -90% (active) in assay [15]; -93.7% (active) in [16]; -92% (active) in [17]; -59.7% (active) in assay [18]. The growth in assay [19] is -48.8% (active).

For the compound `Nc1nc2c(c3cnccc13)C(c1ccc(Cl)c(Cl)c1)Cc1cnccc1-2` (stereo not given), the growth was -19.5% (active) in assay [1]; 8.17% (active) in [2]; -26.9% (active) in [3]; 13.7% in [4]; 5.13% (active) in assay [5]; -92.2% (active) in [6]. Further, the growth in assay [7] was -37.3% (active); in assay [8], -42.7% (active); in [9] it was -41.3% (active); in assay [10], -36.3% (active); in assay [11], 5.75% (active); in [12], 2.42% (active). For the same compound, the growth is -39.9% (active) in assay [13]; -40% (active) in [14]; -67.1% (active) in [15]; 4.1% (active) in [16]; -45.6% (active) in [17]; 3.33% (active) in [18]. For the same compound, the growth in assay [19] is 2.48% (active).

For the compound `CC(=O)Oc1cc2ccccc2cc1C(C)C`, the growth is 99.1% in assay [1]; 114% in [2]; 92.3% in assay [3]; 112% in assay [20]; 115% in assay [5]; 101% in assay [6]. Also, the growth in assay [7] is 116%; in [8], 109%; in assay [9], 113%; in assay [10] it was 85.7%; in assay [12] it was 111%; in assay [13], 88.7%. Besides, the growth in assay [15] is 97.4%; in [16] it was 106%; in assay [17] it was 81%; in assay [19] it was 109%.

As for `COc1cc2c(c3c1c(=O)c1cccc(F)c1n3C)C=CC(C)(C)O2`, the growth was 71.8% in [1]; 74.6% in assay [2]; 99.1% in assay [3]; 104% in [4]; 72.3% in assay [5]; 94.2% in [6]. The growth in [7] is 75.6%; in assay [8], 88.8%; in [9] it was 94.4%; in assay [10] it was 113%; in assay [12], 64.3%; in assay [13], -26.5% (active). The growth was 95.2% in [14]; 47.9% in assay [15]; -64% (active) in assay [16]; 90% in assay [17]; 85.2% in assay [19].
